Test results as given in PubChem BioAssay (NCATS).
Records with an inconclusive call do not appear. Where a call stands in place of a potency, no number is given. Activity calls are given as the source filed them. Calls follow the shape of the dose curve; as a rule, active = well fitted cell-killing curve with a large enough effect; inconclusive = small, poorly fitted or top-dose-only effect; inactive = flat fitted curve, though single readings scatter.

Test: qHTS assay to identify small molecule inhibitors of chordoma cells - UCH-2 (AID 1259356)
Settings: UCH-2 chordoma viability, CellTiter-Glo ATP luminescence, 48 h; series mostly up to 46.1 µM
Source text: NIH Chemical Genomics Center [NCGC]
Chordoma is a rare and slow growing tumor that can occur anywhere along the spine, from the base of the skull to the tailbone. Current treatment options for chordoma is surgery and radiation therapy for those who are not candidates for surgery. But chordomas tend to return in the same location or surrounding areas of the original tumor after surgery and/or radiation. Chemotherapy can slow down the progression of the tumor. As chordoma is slow growing, the general cytotoxic agents that kill fast growing cells are ineffective, and some patients have been reported to respond to molecularly targeted drugs.
NCATS Pharmaceutical Collection (NPC) containing approximately 3000 clinically approved and investigational drugs were used to screen at 15 concentrations in a chordoma cell lines, UCH-2, to identify small molecule compounds that can inhibit chordoma cell growth.
NCGC Assay Protocol Summary:
Human chordoma cell line UCH-2 was dispensed at 800 per well in 4uL of culture medium into white solid bottom 1536-well plates (Corning Life Sciences, Corning, NY) using a Multidrop Combi (Thermo Scientific, Waltham, MA) dispenser. The assay plates were incubated at 37 C and 5% CO2 for an overnight, and then 23nL of compounds dissolved in DMSO and positive control were transferred using a Pintool station (Wako, San Diego, CA). Compound treatment was followed by the addition of 1uL of the combination compounds (1uM Auranofin, 500nM each of Camptothecin, Doxorubicin, Rubitecan, and Topotecan) and assay medium to each well of the assay plates using Flying Reagent Dispenser (FRD, Aurora Discovery, San Diego, CA). The assay plates were incubated at 37 C and 5% CO2 for 48hr. Then 5uL of CellTiter-Glo reagent (Promega Corporation, Madison, WI) was added to each well of the assay plates using FRD. After 30min incubation at room temperature, the luminescence signal was quantified using a ViewLux plate reader (PerkinElmer, Shelton, CT).
For `C=CCN1CCc2nc(N)sc2CC1`, the Potency was “inactive”. For `CCOc1ccccc1OCCN[C@H](C)Cc1ccc(OC)c(S(N)(=O)=O)c1`, the Potency was “inactive”. For `Cc1c[nH]c2ccccc12`, the Potency was “inactive”. With `CC(=O)Nc1ccc(S(=O)(=O)Nc2ccc([N+](=O)[O-])cc2)cc1` the Potency was “inactive”. For `C#C[C@]1(OC(C)=O)CC[C@H]2[C@@H]3CCC4=C/C(=N/O)CC[C@@H]4[C@H]3CC[C@@]21CC`, the Potency was “inactive”. With `Cl/C(=C\n1cncn1)c1ccc(Cl)cc1Cl` the Potency was “inactive”. For `O=C(CN1CCN(Cc2ccc3c(c2)OCO3)CC1)N1c2ccccc2Sc2ccccc21`, the Potency was “inactive”. With `O=C(O)c1ccc(S(=O)(=O)N(Cl)Cl)cc1` the Potency was “inactive”. With `CCNC(=O)/C=C/c1cccc(Br)c1` the Potency was “inactive”. In the case of `CC(C)n1c(/C=C/[C@@H](O)C[C@@H](O)CC(=O)O)c(-c2ccc(F)cc2)c2ccccc21`, the Potency is reported as “inactive”. With `CCOC(=O)[C@H](CCc1ccccc1)N[C@@H](C)C(=O)N1[C@H](C(=O)O)C[C@@H]2CCC[C@@H]21` the Potency was “inactive”. For `COc1cc(O)c(C(=O)c2ccccc2)cc1S(=O)(=O)O`, the Potency was “inactive”. In the case of `NC(=O)n1c(O)c(C(=O)c2cccs2)c2cc(Cl)ccc21`, the Potency is reported as “inactive”. With `CN(C)CCC[C@@]1(c2ccc(F)cc2)OCc2cc(C#N)ccc21` the Potency was “inactive”. For `CC(=O)Nc1ncc([N+](=O)[O-])s1`, the Potency was “inactive”. In the case of `O=C(Nc1ncc([N+](=O)[O-])s1)c1cccs1`, the Potency is reported as “inactive”. For `CN1CCC[C@@H]1CCO[C@](C)(c1ccccc1)c1ccc(Cl)cc1`, the Potency was “inactive”. For `CCCCC(CC)COC(=O)c1ccc(N(C)C)cc1` (stereo not given), the Potency was “inactive”. In the case of `Cc1cccc(C)c1NC(=O)CN1CCCC1`, the Potency is reported as “inactive”. With `O=C(O)P(=O)(O)O` the Potency was “inactive”. With `CN(C)CCOC(=O)C(c1ccccc1)C1(O)CCCC1` (stereo not given) the Potency was “inactive”. With `Cc1cc(CC(=O)O)c(C)n1-c1ccc(Cl)cc1` the Potency was “inactive”. In the case of `CCCCCCCCCCCCSCCOCCO`, the Potency is reported as “inactive”. For `CCN(CC)CCNC(=O)c1cc(Br)c(N)cc1OC`, the Potency was “inactive”. In the case of `CCCN(CCC)S(=O)(=O)c1ccc(C(=O)O)cc1`, the Potency is reported as “inactive”. For `FC(F)(F)C(F)(F)C(F)(F)C(F)(F)C(F)(F)C(F)(F)C(F)(F)C(F)(F)Br`, the Potency was “inactive”. In the case of `COc1cc(C(=O)N2CCCCCCC2)cc(OC)c1OC`, the Potency is reported as “inactive”. With `CCC(C(=O)OCCOCCN(CC)CC)c1ccccc1` (stereo not given) the Potency was “inactive”. In the case of `NC(=S)N/N=C/c1cccnc1`, the Potency is reported as “inactive”. For `CCC1NC(=O)c2cc(S(N)(=O)=O)c(Cl)cc2N1` (stereo not given), the Potency was “inactive”. For `COc1ccc(C(=O)c2ccccc2)c(O)c1`, the Potency was “inactive”. For `CCCc1ncc(C[n+]2ccccc2C)c(N)n1`, the Potency was “inactive”. In the case of `O=C(O)Cc1csc(-c2ccc(Cl)cc2)n1`, the Potency is reported as “inactive”. In the case of `CCN[C@@H]1C[C@H](N)[C@@H](OC2OC(CN)=CCC2N)[C@H](O)[C@H]1O[C@H]1OC[C@](C)(O)[C@H](NC)[C@H]1O` (stereo not given in full), the Potency is reported as “inactive”. With `CC(C)Cn1cnc2c1c(=O)n(C)c(=O)n2C` the Potency was “inactive”. In the case of `CCCCCCCCCCCCCC[N+](C)(C)Cc1ccccc1`, the Potency is reported as “inactive”. With `CC1=C(C(=O)O)N2C(=O)[C@@H](NC(=O)[C@H](N)c3ccccc3)[C@H]2SC1` the Potency was “inactive”. For `O=[N+]([O-])c1cccc(S(=O)(=O)NCCNS(=O)(=O)c2cccc([N+](=O)[O-])c2)c1`, the Potency was “inactive”. With `CN=C(N)NCCC[C@H](N)C(=O)O` the Potency was “inactive”. With `CC(=O)NC(=O)c1ccccc1O` the Potency was “inactive”.
